Assay results reported in publication PMC5540273 (PLoS ONE, 2017).

test system: T1, VPS34; conditions: concentration: 1 μM, replicates: in singlicate; n = 1
T1 construct: gene PIK3C3
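Also: KINOMEscan kinase panel screen.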

Row | Compound | %Inh
1 | Nc1nc(N)c2nc(-c3ccccc3)[nH]c2n1 [SKF-12778] | 0%
2 | COc1cc2nccc(Nc3cccc(Oc4ccccc4)c3)c2cc1OC.Cl [GW284543] | 35%
3 | CCc1ccc(-c2ccc3c(c2)-c2nn(C)cc2S(=O)(=O)N3C)cc1 | 0%
4 | O=C(NCc1cccs1)c1cc(C(=O)c2c(Cl)cccc2Cl)c[nH]1 [GW823670] | 0%
5 | CCCC(=O)Nc1n[nH]c2ncc(-c3cccc4ccccc34)cc12 [SB-642057] | 0%
6 | CCC(=O)c1c(-c2ccccc2)c2cc(Cl)ccc2c(=O)n1Cc1cc(S(C)(=O)=O)n(CC(F)F)n1 | 0%
7 | Nc1ncnc2c1ncn2-c1cccc(F)c1 [SKF-97560] | 4%
8 | Cc1c(Cn2c(C)nn3c(=O)cc(N4CCO[C@H](C)C4)nc23)cccc1C(F)(F)F [GSK2373690] | 59%
9 | COc1cc(Nc2nccc(N3CCC(NC(=O)C4COc5ccccc5O4)C3)n2)cc(OC)c1OC (stereo not drawn) [GSK1379761] | 16%
10 | Cc1ccccc1COc1cc(-n2cnc3cc(Cl)ccc32)sc1C(N)=O [GW813349] | 84%
11 | Cc1ccc(-c2ccc3c(ccc4sc5c(c43)NC[C@@H](C)N=C5N(C)C)n2)cn1 | 0%
12 | Fc1cccc(CSc2nnc(-c3ccc4c(c3)CCO4)o2)c1 | 13%
13 | CN1C(=O)C(Nc2cc(Cl)c(O)c(Cl)c2)=C(c2ccc(Cl)cc2)C1=O [SB-404321] | 0%
14 | CCC(=O)c1c(-c2ccccc2)c2cc(Cl)ccc2c(=O)n1Cc1ccc(C(=O)O)cc1 | 7%
15 | COc1cc(Nc2nccc(N3CCC(NC(=O)C(C)c4ccc(Cl)cc4)C3)n2)cc(OC)c1OC (stereo not drawn) [GSK1379757] | 0%
16 | C[C@@H]1CC[C@H](C(=O)NC2CCCCC2)CN1c1cc(-c2ccc3c(N)n[nH]c3c2)nc(N)n1 [GSK2291363] | 31%
17 | COc1ccc(-c2coc3ccc(-c4nnc(SCc5cccc(C#N)c5)o4)cc23)cc1 | 0%
18 | CCS(=O)c1ccc(-c2coc3ccc(-c4nnc(C)o4)cc23)cc1 (stereo not drawn) | 15%

Row | Compound | %Inh
19 | Cc1cc(Nc2nc(-c3cccc(C)n3)nc3ccccc23)ccn1 [GW872411] | 0%
20 | COC(=O)c1c(-c2ccccc2)c2cc(Br)ccc2c(=O)n1Cc1ccc(S(C)(=O)=O)cc1 | 0%
21 | Nc1nccc2scc(-c3ccc4c(c3)CCN4C(=O)Cc3ccccc3)c12 [GSK2576924] | 0%
22 | O=C(NCCNc1ccnc(Nc2ccc(F)cc2)n1)Nc1ccc2c(c1)OCO2 [GSK1379882] | 0%
23 | COC(=O)c1c(-c2ccccc2)c2cc(Br)ccc2c(=O)n1Cc1ccc(NC(=O)CCC(=O)O)cc1 | 0%
24 | Nc1ncnc2c1ncn2-c1ccc(Cl)cc1 [AH2635] | 0%
25 | O=C(Nc1n[nH]c2cc(-c3ccccc3F)ccc12)C1CC1 [SB-733371] | 0%
26 | Nc1n[nH]c2nnc(-c3ccccc3)c(-c3ccccc3)c12 [GW554060] | 0%
27 | FC(F)(F)c1ccc(-c2ncn(CCCN3CCOCC3)c2-c2ccncc2)cc1 [SB-217780] | 13%
28 | COc1ccc(-n2cnc3c(N)ncnc32)cc1 [SKF-97236] | 27%
29 | CCC(=O)c1c(-c2ccccc2)c2cc(Cl)ccc2c(=O)n1Cc1cc(C(=O)NC2CC2)n(C)n1 | 20%
30 | CCC(=O)c1c(-c2ccccc2)c2cc(Cl)ccc2c(=O)n1Cc1cc(S(C)(=O)=O)n(CCC(C)(C)O)n1 | 0%
31 | COC(=O)c1c(-c2ccccc2)c2cc(C)ccc2c(=O)n1Cc1ccccc1 | 0%
32 | COc1cc(Nc2ccnc3ccc(C(F)(F)F)cc23)cc(OC)c1OC [GW577382] | 0%
33 | COc1ccc(-c2cc3c(C)nc(N)nc3n([C@H]3CC[C@H](OCCO)CC3)c2=O)cn1 | 0%
34 | Cc1nnc(-c2ccc3ncn(-c4ccc(S(C)=O)cc4)c3c2)o1 (stereo not drawn) | 15%
35 | COc1cc2ncn(-c3cc(OCc4ccc(S(C)(=O)=O)cc4)c(C(N)=O)s3)c2cc1OC [GW869979] | 33%
36 | CCC(=O)c1c(-c2ccccc2)c2cc(Cl)ccc2c(=O)n1Cc1cc(S(C)(=O)=O)n(CC(N)=O)n1 | 0%

test system: VRK2; conditions: concentration: 1 μM, replicates: in singlicate; n = 1

Row | Compound | %Inh
37 | Nc1nc(N)c2nc(-c3ccccc3)[nH]c2n1 [SKF-12778] | 5%
38 | COc1cc2nccc(Nc3cccc(Oc4ccccc4)c3)c2cc1OC.Cl [GW284543] | 0%
39 | CCc1ccc(-c2ccc3c(c2)-c2nn(C)cc2S(=O)(=O)N3C)cc1 | 14%
40 | O=C(NCc1cccs1)c1cc(C(=O)c2c(Cl)cccc2Cl)c[nH]1 [GW823670] | 0%
41 | CCCC(=O)Nc1n[nH]c2ncc(-c3cccc4ccccc34)cc12 [SB-642057] | 0%
42 | CCC(=O)c1c(-c2ccccc2)c2cc(Cl)ccc2c(=O)n1Cc1cc(S(C)(=O)=O)n(CC(F)F)n1 | 0%
43 | Nc1ncnc2c1ncn2-c1cccc(F)c1 [SKF-97560] | 29%
44 | Cc1c(Cn2c(C)nn3c(=O)cc(N4CCO[C@H](C)C4)nc23)cccc1C(F)(F)F [GSK2373690] | 0%
45 | COc1cc(Nc2nccc(N3CCC(NC(=O)C4COc5ccccc5O4)C3)n2)cc(OC)c1OC (stereo not drawn) [GSK1379761] | 41%
46 | Cc1ccccc1COc1cc(-n2cnc3cc(Cl)ccc32)sc1C(N)=O [GW813349] | 0%
47 | Cc1ccc(-c2ccc3c(ccc4sc5c(c43)NC[C@@H](C)N=C5N(C)C)n2)cn1 | 0%
48 | Fc1cccc(CSc2nnc(-c3ccc4c(c3)CCO4)o2)c1 | 5%
49 | CN1C(=O)C(Nc2cc(Cl)c(O)c(Cl)c2)=C(c2ccc(Cl)cc2)C1=O [SB-404321] | 90.3%
50 | CCC(=O)c1c(-c2ccccc2)c2cc(Cl)ccc2c(=O)n1Cc1ccc(C(=O)O)cc1 | 0%
51 | COc1cc(Nc2nccc(N3CCC(NC(=O)C(C)c4ccc(Cl)cc4)C3)n2)cc(OC)c1OC (stereo not drawn) [GSK1379757] | 0%
52 | C[C@@H]1CC[C@H](C(=O)NC2CCCCC2)CN1c1cc(-c2ccc3c(N)n[nH]c3c2)nc(N)n1 [GSK2291363] | 0%
53 | COc1ccc(-c2coc3ccc(-c4nnc(SCc5cccc(C#N)c5)o4)cc23)cc1 | 0%
54 | CCS(=O)c1ccc(-c2coc3ccc(-c4nnc(C)o4)cc23)cc1 (stereo not drawn) | 2%

Row | Compound | %Inh
55 | Cc1cc(Nc2nc(-c3cccc(C)n3)nc3ccccc23)ccn1 [GW872411] | 40%
56 | COC(=O)c1c(-c2ccccc2)c2cc(Br)ccc2c(=O)n1Cc1ccc(S(C)(=O)=O)cc1 | 0%
57 | Nc1nccc2scc(-c3ccc4c(c3)CCN4C(=O)Cc3ccccc3)c12 [GSK2576924] | 0%
58 | O=C(NCCNc1ccnc(Nc2ccc(F)cc2)n1)Nc1ccc2c(c1)OCO2 [GSK1379882] | 0%
59 | COC(=O)c1c(-c2ccccc2)c2cc(Br)ccc2c(=O)n1Cc1ccc(NC(=O)CCC(=O)O)cc1 | 0%
60 | Nc1ncnc2c1ncn2-c1ccc(Cl)cc1 [AH2635] | 15%
61 | O=C(Nc1n[nH]c2cc(-c3ccccc3F)ccc12)C1CC1 [SB-733371] | 0%
62 | Nc1n[nH]c2nnc(-c3ccccc3)c(-c3ccccc3)c12 [GW554060] | 18%
63 | FC(F)(F)c1ccc(-c2ncn(CCCN3CCOCC3)c2-c2ccncc2)cc1 [SB-217780] | 42%
64 | COc1ccc(-n2cnc3c(N)ncnc32)cc1 [SKF-97236] | 0%
65 | CCC(=O)c1c(-c2ccccc2)c2cc(Cl)ccc2c(=O)n1Cc1cc(C(=O)NC2CC2)n(C)n1 | 0%
66 | CCC(=O)c1c(-c2ccccc2)c2cc(Cl)ccc2c(=O)n1Cc1cc(S(C)(=O)=O)n(CCC(C)(C)O)n1 | 0%
67 | COC(=O)c1c(-c2ccccc2)c2cc(C)ccc2c(=O)n1Cc1ccccc1 | 0%
68 | COc1cc(Nc2ccnc3ccc(C(F)(F)F)cc23)cc(OC)c1OC [GW577382] | 27%
69 | COc1ccc(-c2cc3c(C)nc(N)nc3n([C@H]3CC[C@H](OCCO)CC3)c2=O)cn1 | 0%
70 | Cc1nnc(-c2ccc3ncn(-c4ccc(S(C)=O)cc4)c3c2)o1 (stereo not drawn) | 0%
71 | COc1cc2ncn(-c3cc(OCc4ccc(S(C)(=O)=O)cc4)c(C(N)=O)s3)c2cc1OC [GW869979] | 2%
72 | CCC(=O)c1c(-c2ccccc2)c2cc(Cl)ccc2c(=O)n1Cc1cc(S(C)(=O)=O)n(CC(N)=O)n1 | 0%
